Source: PubChem (National Center for Advancing Translational Sciences (NCATS))
IL-1B inflam inh = blocks inflammasome-driven IL-1 beta release; THP-1 LPS/ATP IL-1B secretion, AlphaLISA, 16 h; active compounds read low; activity change, % at 57.5 µM; hit rate 4.7% among 360,000; AID 743279; in the data active = activity change below about -50%; inconclusive = mostly about -30% to -49%
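Secreted IL-1B measured by AlphaLISA bead assay after 16 h compound exposure of THP-1 cells; compounds (final up to 57.5 uM) added 1 h before LPS (250 ng/mL) and ATP (1.25 mM) stimulation; lower signal means less secretion.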
HT1080 IDH1KD tx = toxicity to HT-1080 IDH1 knockdown cells (counter line); HT-1080 IDH1 knockdown viability, ATP luminescence, 48 h; Potency, µM (highest dose often 46.1 µM), inactives show top-dose activity, negative = toxicity, actives largely listed as cytotoxic; hit rate 2% among 360,000; AID 686971;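 note: potency is the fitted concentration of half-maximal effect; 0% = DMSO wells and -100% = cell-free medium wells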
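Cytotoxicity counter-line: IDH1KD HT-1080, 48 h, CellTiter-Glo. Curves classed by r2, magnitude and activity.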
TDP1 cell noCPT = qHTS for Inhibitors of human tyrosyl-DNA phosphodiesterase 1 (TDP1): qHTS in cells in absence of CPT | Potency, µM (series often up to 46.2 µM), inactives show top-dose activity change, negative = growth inhibition, usual class: inhibitors | AID 686978, 2013 | hit rate 15% among 420,000 | DT40 Tdp1-/- hTDP1 cells, no CPT, ATP luminescence, 48 h; note: potency is the fitted concentration of half-maximal effect; nearly all actives have a fitted effect of over 55% in size
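Chicken DT40 Tdp1-/- cells complemented with human TDP1, screened without camptothecin (DMSO vehicle only), 400 cells/well. Compounds pin-transferred, cells incubated at 37 °C for at least 48 hr. Growth read as ATP-dependent luminescence (CellTiter-Glo, 30 min at RT).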
HT1080NT lethal = kills 2HG-producing HT-1080-NT fibrosarcoma cells. AID 686970. Potency, µM (highest dose often 46.1 µM), for inactives: at the highest dose activity, negative = less viability, usual class: cytotoxic. hit rate 1.6% among 360,000. HT-1080-NT fibrosarcoma viability, CellTiter-Glo ATP luminescence, 48 h;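 note: NT is the 2HG producing partner of a matched IDH1 knockdown line; potency is the fitted concentration of half-maximal effect; 0% = DMSO-treated cells and -100% = media-only wells without cells; nearly all actives have a fitted effect of over 55% in size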
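Luminescent CellTiter-Glo readout after 48 hours of compound exposure at 37 degrees C defined viability of HT-1080-NT cells. Activity was normalized to DMSO wells and cell-free media wells; concentration-response curves were fitted and assigned curve classes.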
TDP1 cell CPT = DT40-hTDP1 cell growth loss with CPT; chicken DT40 Tdp1-/-;hTDP1 cells + 20 nM CPT, ATP luminescence, 48 h; Potency, µM (series often up to 46.2 µM), for inactives: top-dose activity change, negative = growth inhibition, hits mostly inhibitors; hit rate 12% among 420,000; note: potency is the fitted concentration of half-maximal effect; nearly all actives have a fitted effect of over 55% in size
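Chicken DT40 Tdp1-/- cells stably complemented with human TDP1 were seeded at 400 cells/well in medium containing 20 nM camptothecin, exposed to pin-transferred compounds, and grown at 37 °C for at least 48 hr. Viability was read as ATP luminescence.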
ELG1 DNA repair = inhibitors of ELG1-dependent DNA repair in HEK293T cells; HEK293T ELG1-luciferase reporter, luminescence, 16 h; DNA damage induced by 5-fluorouridine; hit rate 2.3% among 330,000; Potency, µM (doses to about 46.1 µM), for inactives: at the top dose activity change, negative = inhibition, usual class: inhibitors; note: potency is the fitted concentration of half-maximal effect; nearly all actives have a fitted effect of over 55% in size
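Quantitative HTS, concentration-response format. 2,000 cells/well co-treated with 5-fluorouridine and compound, 16 hr in 5% CO2 at 37 °C; ONE-Glo luminescence read after 30 min.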
Starred values were filed as active, the others as inactive; u = inconclusive; x = not tested or not shown; ! = a repeat was not active; [ ] = another dose, or the depositor's remark. Only some compounds are listed: those with a hit (about 19% of all), similar ones and a draw of the others. Unless noted, calls come from the whole dose curve; as a rule, active = well fitted curve in the direction sought with a large enough effect; inconclusive = small, poorly fitted or top-dose-only effect, or another doubt; inactive = no such curve, though single readings can be large; an effect the other way counts as inactive or inconclusive. Unless noted, % is set by controls: 0 for no effect and ±100 for the full control effect.

SMILES | IL-1B inflam inh | HT1080 IDH1KD tx | TDP1 cell noCPT | HT1080NT lethal | TDP1 cell CPT | ELG1 DNA repair
O=c1ccc(-c2ccccc2)nn1Cc1ccccc1F | -62.4* | -19.8% | -18.6% | -4.8% | -12.0% | -23.4%
CCc1nc2c(OCc3ccc(OC)cc3)cccn2c1N(C)C(=O)c1ccco1 | -8.0 | -0.3% | u | 6.4% | -23.7% | x
COc1cc(OC)c(NC(=O)Cc2c(C(=O)O)c(C)cn2C)cc1Cl | x | x | 4.0% | x | -2.9% | x
CCc1ccc(CN(C)C(C)C(=O)NCc2ccccc2)cc1 (centres undefined) | -1.3 | -3.1% | 7.31µM* | -3.5% | u | -14.0%
Cc1ccc(C)c(N2CCN(C(=O)CCn3c(=O)[nH]c4ccccc4c3=O)CC2)c1 | x | x | 11.6µM* | x | 16.4µM* | x
CCc1c(C(=O)NCc2ccccc2Cl)[nH]c(C)c1C(C)=O | 30.3 | -6.0% | 16.4µM* | -15.8% | 23.1µM* | u
CC1(C)CC2CC(C)(CN2S(=O)(=O)c2ccc(C(=O)Nc3ccc(Cl)c(S(=O)(=O)N4CCOCC4)c3)cc2)C1 (centres undefined) | 27.3 | -14.1% | 3.66µM* | -9.7% | 3.26µM* | 0.6%
Cc1ccc(NC(=O)CSc2nc3ccccc3c3nc4ccccc4n23)cc1 | 43.7 | 0.282µM* | 0.581µM* | 0.398µM* | 0.651µM* | 9.7%
COc1cc(NC(=O)CCc2c(C)nn(-c3ccc4nncn4n3)c2C)cc(OC)c1OC | x | x | -23.1% | x | -3.4% | x
Nc1cc(OC(=O)c2cccs2)nn1S(=O)(=O)c1ccccc1 | -4.0 | -8.1% | -10.2% | -0.5% | -24.1% | 15.1%
Nc1cc2c(cc1Cl)-c1ccc(Cl)cc1C2=O | -13.7 | 13.8% | -12.5% | -0.5% | -0.3% | x
COc1ccc2[nH]cc(C(=O)CN3CCCC(C)C3)c2c1 (centres undefined) | 4.2 | -0.3% | -20.9% | 4.3% | -24.4% | 8.8%
CC1=NN(C(N)=S)C(=O)C1N=Nc1ccccc1Cl (centres undefined) | -7.1 | 3.7% | 2.91µM* | -0.9% | 5.8µM* | u
CC(C)C[C@H]1CN(CCCC[C@H]2CNC(=O)C(=O)N2CCc2ccc(O)cc2)C(=O)C(=O)N1CCc1ccccc1 | 40.3 | u | -5.1% | 22.3% | -1.2% | x
Cc1csc(=Nc2cccnc2)n1CC1CCCCC1 | -7.1 | -0.5% | -13.2% | 13.0% | 17.7% | u
COC(=O)c1[nH]c2cccc(OC)c2c1NC(=O)CN1CCN(c2cccc(OC)c2)C(C)C1 (centres undefined) | -0.5 | -17.0% | 14.6µM* | -27.1% | u | 13µM*
Cc1cc(/C=N/NC(=O)c2ccoc2C)cc(C)c1O | -2.3 | -4.2% | -24.4% | 5.4% | -8.0% | x
CCCc1cc(=O)[nH]c(Nc2ccccc2O)n1 | x | x | -7.5% | x | -18.0% | x
COc1ccc(Cl)cc1NC(=O)c1sc(-n2nc(C)c(Cc3ccccc3)c2C)nc1C | x | x | u | x | -14.3% | x
CCOc1ncccc1C(=O)N1CCN(c2cc(Cl)ccc2C)CC1 | 2.5 | 1.3µM* | 0.651µM* | 1.03µM* | 0.82µM* | u
COc1ccc(C(=O)NC2CCCc3c2cnn3-c2cc(F)cc(F)c2)c(OC)c1OC (centres undefined) | -6.8 | u | 14.6µM* | u | 16.4µM* | u
O=C(c1cnn2c1NC(=C1CC1)C=C2C(F)F)N1CCc2ccccc21 | x | x | 11.2µM* | x | 11.2µM* | x
COc1ccc(C2C=C(c3ccccc3)Nc3ncnn32)cc1 (centres undefined) | -19.5 | 10.4% | u | 15.8% | 18.4µM* | 7.6%
Cc1cccc(NC(=O)c2c(NC(=O)c3cccs3)sc3c2CCC(C)C3)c1 (centres undefined) | x | x | 10.3µM* | x | 23.1µM* | x
Cc1cc(C)n(-c2nc(NCC(C)O)c3c4c(sc3n2)CCCC4)n1 (centres undefined) | -17.2 | -7.5% | 18.4µM* | -8.4% | u | 16.4µM*
SMILES | IL-1B inflam inh | HT1080 IDH1KD tx | TDP1 cell noCPT | HT1080NT lethal | TDP1 cell CPT | ELG1 DNA repair
CN(Cc1ccc(F)cc1)C(=O)c1cccc(S(=O)(=O)N2CCN(c3ccccc3)CC2)c1 | -27.1 | -15.6% | 23.1µM* | -1.6% | u | 18.3µM*
O=S(=O)(O)c1nc2ccccc2[nH]1 | 4.0 | -0.4% | 0.9% | -2.1% | 2.2% | u
COC(=O)c1cc(NC(=O)c2cc(-c3ccccc3Cl)oc2C(F)(F)F)ccc1N1CCOCC1 | u | u | 20.6µM* | -21.0% | u | u
O=C(Nc1ccc(F)cc1F)c1ccc(-n2cccn2)c([N+](=O)[O-])c1 | 29.0 | -0.9% | -18.4% | -0.1% | -3.4% | -10.7%
COc1ccc(OC)c(S(=O)(=O)Nc2ccc3c(c2)OCCO3)c1 | -20.0 | -7.7% | u | -1.4% | u | x
O=C(c1cc(-c2ccccc2)nn1-c1ccccc1)N1CCN(S(=O)(=O)c2c(F)cccc2F)CC1 | -8.7 | 0.3% | u | 1.9% | 13µM* | u
COc1ccc(OC)c(NC(=O)CC2SC(=Nc3ccccc3)N(CCc3ccccn3)C2=O)c1 (centres undefined) | u | -18.9% | u | -16.7% | 23.1µM* | u
COc1cccc(CNc2ncnc3sc(C(=O)N4CC5CCC4C5)c(C)c23)c1OC (centres undefined) | x | x | -14.7% | x | -9.7%[9.04 µM] | x
COc1cccc(-c2cnc(C(O)c3c(C)cc(C)cc3C)[nH]2)c1 (centres undefined) | -2.6 | -2.9% | u | -14.5% | u | x
CCN1C(=O)c2ccc(C(=O)Nc3cccc(C(=O)O)c3)cc2C1=O | 8.5 | 2.8% | -1.3% | 6.3% | 12.9% | -2.7%
COc1ccc(-c2cn3nc(N4CCCC(C(=O)Nc5ccccc5F)C4)sc3n2)cc1 (centres undefined) | x | x | 14.6µM* | x | 20.6µM* | x
CC(=O)c1cc2ccc(O)cc2oc1=O | -8.8 | 8.5% | 5.7% | 1.6% | -1.9% | 5.1%
C=C1CCC[C@]2(C)C[C@H]3OC(=O)C(CNC(C)(CO)CO)[C@H]3CC12 (some centres undefined) | -96.2* | u | 20.6µM* | -5.8% | u | u
CC(=O)N1N=C(c2ccc(C)cc2)CC1c1ccco1 (centres undefined) | -19.8 | -10.2% | u | -6.9% | -27.0% | u
Cc1nn(-c2ccccc2)c2sc(C(=O)Nc3cccc(O)c3)cc12 | x | x | 23.1µM* | x | u | x
CC(C)C(=O)NC(c1ccccc1Cl)c1c(O)ccc2ccccc12 (centres undefined) | u | -4.0% | -27.2% | -4.5%[9.24 µM] | u | -8.4%
